Assay results reported in PubChem BioAssay AID2233 (The Scripps Research Institute Molecular Screening Center, 2010).
The other results are listed elsewhere or left out. Unmarked numbers belong to inactive results. The source made the active and inactive calls.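 How the source made its calls: active means mean inhibition across replicates above the hit cutoff set in the primary screen (cut at about 15% in these data); inactive means the rest.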

target: Acyl-protein thioesterase 1 (Homo sapiens) (UniProt O75608); assay: inhibition of human lysophospholipase 1 – biochemical, fluorescence polarization, FP-Rh probe ABPP, counter-screen for PME1 inhibitor project, confirmation (AID 2233); details: recombinant LYPLA1, FP-Rh probe fluorescence polarization; at 5.9 µM; hits give high values;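 further: loss of FP-Rh probe labeling of LYPLA1 seen as lower polarization; 0% = LYPLA1 with DMSO and 100% = wells lacking LYPLA1 enzyme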
Sequence (O75608 whole entry, looked up): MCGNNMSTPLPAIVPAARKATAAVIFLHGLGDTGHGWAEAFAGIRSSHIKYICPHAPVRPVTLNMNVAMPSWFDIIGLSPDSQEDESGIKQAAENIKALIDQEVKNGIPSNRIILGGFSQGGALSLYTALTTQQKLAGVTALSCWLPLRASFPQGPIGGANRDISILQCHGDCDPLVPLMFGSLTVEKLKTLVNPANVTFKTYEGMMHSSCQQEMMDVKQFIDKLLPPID

Compound | inhibition
CCOc1ccc(C(=O)NC(=S)Nc2ccc(N3CCOCC3)c(Cl)c2)cc1[N+](=O)[O-] | 24.6% (active)
COc1ccc(-c2nc(CS(=O)CC(=O)NCc3ccccn3)c(C)o2)cc1 (centres undefined) | 16.5% (active)
O=C(CCn1c(SCC(=O)c2ccccc2)nc2ccccc2c1=O)NCc1ccc(F)cc1 | -4.57%
O=C(c1ccc(-c2ccccc2)cc1)C1CCCN(C(=O)c2cncs2)C1 (centres undefined) | 30.7% (active)
CSc1c(SCc2ccccc2)cnn(Cc2ccccc2)c1=O | 2.84%
Cc1ccc(S(=O)(=O)N2CCC(C(=O)N[C@@H](C)C(=O)NCc3ccco3)CC2)cc1 | 2.78%
O=C(COc1ccc(Cl)cc1)N1CCN(c2cccc(C(F)(F)F)c2)CC1 | 31.6% (active)
C=CCNC(=O)c1sc(SC)cc1-c1ccc(Cl)cc1 | 23.5% (active)
O=c1[nH]n(-c2cccc(Cl)c2)c2ncccc12 | 2.75%
